# Inconclusive results are not listed. Active and inactive are the calls of the source. Rule for the calls: active = hit-call score of the fitted dose curve at least 0.9, where 1 is the maximum; inconclusive = response in the unintended direction; inactive = score below 0.9.
# Legend:
# [1] = molecular target: human Endothelin Receptor Type B (ETB), EDNRB (gene 1910) (UniProt P24530); assay: NVS_GPCR_hETB: NovaScreen (NVS) G Protein-Coupled Receptor Assay for human Endothelin Receptor Type B (ETB) (AID 2283267)
# Summary of the method: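 Human astrocytoma cell membranes; radioligand competitive binding read by filter scintillation counting 4 hours after dosing. Single-concentration duplicate screen at 25 uM, then singleton concentration-response up to 50 uM; loss of signal versus DMSO.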
# [2] = molecular target: human Histamine 1 Receptor (H1), HRH1 (gene 3269) (UniProt P35367); assay: NVS_GPCR_hH1: NovaScreen (NVS) G Protein-Coupled Receptor Assay for human Histamine 1 Receptor (H1) (AID 2283268)
# Summary of the method: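 Cell-free radioligand displacement at human H1 receptor, 1 h, filter scintillation counting; primary screen 25 uM in duplicate, hits in concentration series; loss of binding fitted vs DMSO.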
# [3] = molecular target: Muscarinic acetylcholine receptor M1 (Homo sapiens) (UniProt P11229); assay: NVS_GPCR_hM1: NovaScreen (NVS) G Protein-Coupled Receptor Assay for human Muscarinic, M1 Receptor (AID 2283270)
# Summary of the method: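 Cell-free radioligand displacement using membrane protein extracted from CHO cells, read by filter-based scintillation counting 1 h after dosing. Loss of bound signal fitted versus DMSO; primary screen single concentration 25 uM in duplicate, actives followed by concentration series.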
# [4] = molecular target: Muscarinic acetylcholine receptor M3 (Homo sapiens) (UniProt P20309); assay: NVS_GPCR_hM3: NovaScreen (NVS) G Protein-Coupled Receptor Assay for human Muscarinic, M3 Receptor (AID 2283272)
# Summary of the method: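 Radioligand displacement binding on human M3 receptor in CHO-derived membranes, 1 h incubation, filter-based scintillation counting. Primary screen in duplicate at 25 uM; actives followed up in concentration series; loss of signal versus DMSO.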
# [5] = molecular target: human Muscarinic, M4 Receptor, CHRM4 (gene 1132) (UniProt P08173); assay: NVS_GPCR_hM4: NovaScreen (NVS) G Protein-Coupled Receptor Assay for human Muscarinic, M4 Receptor (AID 2283274)
# Summary of the method: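 Cell-free radioligand displacement using CHO-derived human M4 receptor protein, 1 h after dosing; bound radioactivity by filtration and scintillation counting. Primary screen single 25 uM duplicate, actives followed in concentration series.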
# [6] = molecular target: human Neuropeptide Receptor Y1 (NPY1), NPY1R (gene 4886) (UniProt P25929); assay: NVS_GPCR_hNPY1: NovaScreen (NVS) G Protein-Coupled Receptor Assay for human Neuropeptide Receptor Y1 (NPY1) (AID 2283276)
# Summary of the method: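 Cell-free radioligand binding using receptor extracted from SK-N-MC cells, 1 h incubation, filter-based scintillation counting. Primary screen single concentration 25 uM in duplicate; actives followed in concentration series. Loss of bound signal scored versus DMSO.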
# [7] = molecular target: Neuropeptide Y receptor type 2 (Homo sapiens) (UniProt P49146); assay: NVS_GPCR_hNPY2: NovaScreen (NVS) G Protein-Coupled Receptor Assay for human Neuropeptide Receptor Y2 (NPY2) (AID 2283277)
# Summary of the method: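 Radioligand binding on membranes extracted from SK-N-MC cells, cell-free, read 1 h after dosing by filter-based scintillation counting. Loss of signal vs DMSO. Primary screen in duplicate at 25 uM; actives followed up in concentration-response up to 50 uM.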
# Muscarinic acetylcholine receptor M1 (Homo sapiens), sequence (P11229 whole entry, looked up): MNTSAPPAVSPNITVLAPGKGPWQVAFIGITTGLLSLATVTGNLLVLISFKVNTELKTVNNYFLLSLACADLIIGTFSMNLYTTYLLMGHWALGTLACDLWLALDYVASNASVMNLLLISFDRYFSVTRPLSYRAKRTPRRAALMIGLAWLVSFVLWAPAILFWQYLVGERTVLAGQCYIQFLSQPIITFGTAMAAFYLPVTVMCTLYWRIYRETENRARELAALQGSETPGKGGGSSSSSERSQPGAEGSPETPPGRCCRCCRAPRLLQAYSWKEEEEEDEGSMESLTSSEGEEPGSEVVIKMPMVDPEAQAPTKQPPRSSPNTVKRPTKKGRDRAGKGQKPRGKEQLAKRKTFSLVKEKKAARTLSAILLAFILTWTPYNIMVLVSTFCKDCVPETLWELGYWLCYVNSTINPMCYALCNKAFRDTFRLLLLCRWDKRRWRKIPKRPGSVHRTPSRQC
# human Endothelin Receptor Type B (ETB), EDNRB (gene 1910), sequence (P24530 whole entry, looked up): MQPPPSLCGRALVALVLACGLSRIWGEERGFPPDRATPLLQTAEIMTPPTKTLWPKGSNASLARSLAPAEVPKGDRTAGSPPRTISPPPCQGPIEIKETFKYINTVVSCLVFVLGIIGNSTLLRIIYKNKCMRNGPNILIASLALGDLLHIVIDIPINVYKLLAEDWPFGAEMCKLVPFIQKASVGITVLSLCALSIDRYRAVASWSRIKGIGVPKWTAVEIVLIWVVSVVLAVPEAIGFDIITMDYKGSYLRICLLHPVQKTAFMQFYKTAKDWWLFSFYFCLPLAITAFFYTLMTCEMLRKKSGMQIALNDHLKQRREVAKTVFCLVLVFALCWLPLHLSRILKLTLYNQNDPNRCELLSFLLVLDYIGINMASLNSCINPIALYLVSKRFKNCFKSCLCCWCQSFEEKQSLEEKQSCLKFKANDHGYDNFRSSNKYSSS
# human Histamine 1 Receptor (H1), HRH1 (gene 3269), sequence (P35367 whole entry, looked up): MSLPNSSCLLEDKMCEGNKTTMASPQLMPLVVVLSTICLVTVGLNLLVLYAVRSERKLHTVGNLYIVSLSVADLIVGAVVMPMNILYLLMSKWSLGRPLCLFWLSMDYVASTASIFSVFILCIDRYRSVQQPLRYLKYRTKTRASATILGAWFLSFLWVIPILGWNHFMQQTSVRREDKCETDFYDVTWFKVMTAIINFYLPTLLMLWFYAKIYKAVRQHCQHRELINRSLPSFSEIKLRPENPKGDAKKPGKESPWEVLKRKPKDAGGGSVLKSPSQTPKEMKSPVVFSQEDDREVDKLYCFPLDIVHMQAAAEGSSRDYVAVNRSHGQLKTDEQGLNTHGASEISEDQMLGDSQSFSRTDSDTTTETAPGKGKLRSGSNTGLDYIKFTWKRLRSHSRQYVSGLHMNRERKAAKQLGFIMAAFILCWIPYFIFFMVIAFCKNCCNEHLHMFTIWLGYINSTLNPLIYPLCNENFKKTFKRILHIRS
# human Muscarinic, M4 Receptor, CHRM4 (gene 1132), sequence (P08173 whole entry, looked up): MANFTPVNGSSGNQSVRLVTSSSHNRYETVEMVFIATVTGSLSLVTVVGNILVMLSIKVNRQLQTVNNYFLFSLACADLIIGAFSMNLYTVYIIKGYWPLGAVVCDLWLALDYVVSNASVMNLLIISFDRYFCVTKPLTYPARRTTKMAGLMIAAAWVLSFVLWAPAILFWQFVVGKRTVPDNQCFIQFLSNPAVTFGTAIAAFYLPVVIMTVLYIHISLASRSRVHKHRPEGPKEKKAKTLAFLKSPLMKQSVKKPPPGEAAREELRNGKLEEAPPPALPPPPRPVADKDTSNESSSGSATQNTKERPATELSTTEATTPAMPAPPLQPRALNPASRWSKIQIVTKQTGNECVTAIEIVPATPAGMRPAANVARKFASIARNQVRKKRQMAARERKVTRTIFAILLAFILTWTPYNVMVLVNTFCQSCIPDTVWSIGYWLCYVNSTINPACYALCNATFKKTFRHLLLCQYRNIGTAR
# Neuropeptide Y receptor type 2 (Homo sapiens), sequence (P49146 whole entry, looked up): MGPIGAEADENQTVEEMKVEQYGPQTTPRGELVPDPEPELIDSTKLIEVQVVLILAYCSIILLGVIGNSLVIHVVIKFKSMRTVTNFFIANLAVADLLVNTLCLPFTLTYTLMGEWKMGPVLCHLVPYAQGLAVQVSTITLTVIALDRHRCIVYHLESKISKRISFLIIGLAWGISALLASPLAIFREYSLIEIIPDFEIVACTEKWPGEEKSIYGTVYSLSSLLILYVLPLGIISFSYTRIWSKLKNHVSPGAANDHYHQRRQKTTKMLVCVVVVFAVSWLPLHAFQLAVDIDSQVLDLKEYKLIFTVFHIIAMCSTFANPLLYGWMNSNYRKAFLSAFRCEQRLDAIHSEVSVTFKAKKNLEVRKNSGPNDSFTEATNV
# Muscarinic acetylcholine receptor M3 (Homo sapiens), sequence (P20309 whole entry, looked up): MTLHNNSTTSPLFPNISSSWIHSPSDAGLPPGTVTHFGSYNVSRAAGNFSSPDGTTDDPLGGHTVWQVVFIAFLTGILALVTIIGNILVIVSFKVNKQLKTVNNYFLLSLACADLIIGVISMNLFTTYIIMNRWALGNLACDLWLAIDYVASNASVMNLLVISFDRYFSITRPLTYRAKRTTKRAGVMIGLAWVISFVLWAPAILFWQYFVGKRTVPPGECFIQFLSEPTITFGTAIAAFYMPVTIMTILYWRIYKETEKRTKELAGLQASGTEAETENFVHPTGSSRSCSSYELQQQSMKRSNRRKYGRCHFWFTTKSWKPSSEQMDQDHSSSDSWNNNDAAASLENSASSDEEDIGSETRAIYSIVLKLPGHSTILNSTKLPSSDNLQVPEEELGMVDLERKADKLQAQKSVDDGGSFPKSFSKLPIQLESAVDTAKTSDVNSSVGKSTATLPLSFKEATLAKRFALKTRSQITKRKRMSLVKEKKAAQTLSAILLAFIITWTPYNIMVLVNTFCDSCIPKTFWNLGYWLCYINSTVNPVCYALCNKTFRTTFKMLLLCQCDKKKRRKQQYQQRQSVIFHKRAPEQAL
# human Neuropeptide Receptor Y1 (NPY1), NPY1R (gene 4886), sequence (P25929 whole entry, looked up): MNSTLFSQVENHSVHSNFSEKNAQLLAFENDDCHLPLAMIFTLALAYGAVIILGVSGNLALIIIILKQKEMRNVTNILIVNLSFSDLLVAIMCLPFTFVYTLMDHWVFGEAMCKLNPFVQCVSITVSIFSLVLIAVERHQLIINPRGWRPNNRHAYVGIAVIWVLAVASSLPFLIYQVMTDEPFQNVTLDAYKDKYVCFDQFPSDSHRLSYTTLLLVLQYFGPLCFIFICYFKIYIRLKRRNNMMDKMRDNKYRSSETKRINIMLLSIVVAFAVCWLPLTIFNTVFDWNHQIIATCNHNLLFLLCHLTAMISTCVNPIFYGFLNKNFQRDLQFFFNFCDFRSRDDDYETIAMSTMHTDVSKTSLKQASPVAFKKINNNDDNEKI
smiles,measurement,setting,value
CCCCN(CCCC)SN(C)C(=O)Oc1cccc2c1OC(C)(C)C2,outcome,[1],inactive
same,outcome,[2],inactive
CC1(C)CN=C(NN=C(/C=C/c2ccc(C(F)(F)F)cc2)/C=C/c2ccc(C(F)(F)F)cc2)NC1,AC50,[3],19.6 µM (active)
CCOP(=S)(Oc1ccc([N+](=O)[O-])cc1)c1ccccc1 (configuration not stated),outcome,[4],inactive
same,outcome,[5],inactive
ClC(Cl)c1ccccc1,AC50,[6],5.17 µM (active)
Nc1ccc(Cl)cc1,outcome,[7],inactive

# From PubChem BioAssay (EPA / NIEHS)
